# Results filed as inconclusive are left out. A call without a number means that no potency is given here. Activity calls are given as the source filed them. The call rests on the fitted dose curve; in most records, active means well fitted inhibition curve with a large enough effect in the polarisation, with a control signal flat (not every such curve was filed as active); inconclusive means small, poorly fitted or top-dose-only effect, or effect the other way, or a change in a side signal; inactive means no such curve, though single readings can be large or run the other way; the % refers to the polarisation.
# Assay: Confirmation of Inhibitors Targeting the Menin-MLL Interaction in MLL Related Leukemias: Competition With Texas Red Labeled MLL-derived Mutant Peptide
# Details: fluorescence polarization, Texas Red MLL peptide displacement; series mostly up to 288 µM
# From the text: qHTS Assay for Inhibitors Targeting the Menin-MLL Interaction in MLL Related Leukemias
# NIH Chemical Genomics Center [NCGC]
# NIH Molecular Libraries Probe Centers Network [MLPCN]
# Assay Submitter (PI): Jolanta Grembecka, Tomasz Cierpicki, University of Virginia
# Translocations of the MLL (Mixed Lineage Leukemia) gene are frequently found in human leukemias affecting both children and adults. Fusion of MLL to one of more than 60 genes results in generation of oncogenic proteins upregulating Hox genes, which are vital to blood cell development. Patients harboring fusion of the MLL gene suffer from aggressive leukemias and respond poorly to available therapies. All of the oncogenic fusion proteins have a preserved N-terminal fragment of MLL that has been identified to interact with menin. It has been recently discovered that association with menin is critical to the leukemogenic activity of the MLL fusion oncoproteins. Selective targeting of the menin-MLL interaction could provide an attractive therapeutic approach to develop novel drugs for MLL-related leukemias. Small molecules blocking the menin-MLL interaction should reverse the oncogenic potential of MLL fusion proteins.
# We have developed and optimized a fluorescence polarization-based assay for the identification of Menin-MLL inhibitors. The assay was run employing two different MLL-derived peptides. The present assay uses a 12 amino acid peptide labeled with fluorescein at its N-terminus. This peptide consists of the menin high affinity binding motif from MLL and is potently bound by menin. Another peptide with a mutated sequence, labeled with Texas Red, was used in parallel as a less stringent screen for inhibitors.
# The present assay was run to confirm the activity of hits from the primary screen using the peptide with a mutated sequence, labeled with Texas Red.
# The Menin protein, the MLL-wild type (w.t.) derived peptide (N-terminal 12 amino acids), the MLL-derived peptide labeled with Texas Red and the MLL-w.t. peptide labeled with Fluorescein were kindly supplied by laboratory of Dr. Jolanta Grembecka, University of Virginia. All protein and peptide solutions were stored in single use aliquots at -80C. The Eu3+ Cyrptate-conjugated mouse monoclonal antibody anti-6 Histidine (Eu3+-AB) and the Streptavidin-XL665 conjugate (XL665) were purchased from Cisbio International (Bedford, MA). All antibody and XL665 conjugate solution stocks were stored in single use aliquots at -20C. The Buffer components for all assays were purchased from Sigma-Aldrich (St. Louis, MO) and Invitrogen (Carlsbad, CA).
# 1. FP reaction buffer: 50 mM Tris-HCl pH 7.5, 50 mM NaCl, 1mM DTT.
# Before use, 0.05% BSA is added.
# 2. Menin protein, MLL-w.t. labeled with fluorescein, MLL-mutant peptide labeled with texas red.
# Stored in singe use aliquots at -80C.
# 3. MLL-w.t. unlabeled peptide as positive control: 10 uM final in FP buffer.
# 1. Prepare Menin at 200 nM, MLL-w.t.-fluorescein at 25 nM, and MLL-mutant-texas red at 50 nM mixture in FP buffer.
# 2. Prepare Menin at 200 nM, MLL-w.t.-fluorescein at 25 nM, MLL-mutant-texas red at 50 nM, and 10 uM MLL-w.t. unlabeled mixture in FP buffer.
# 3. Prepare MLL-w.t.-fluorescein at 25 nM and MLL-mutant-texas red at 50 nM mixture in FP buffer.
# 3. Dispense 4 ul per well of reagent in step 1 in columns 2, 4 - 48 in a black 1536 well plate, dispense 4 ul per well of reagents from steps 2 and 3 in columns 1 and 3 respectively. Incubate plate at ambient for 15 minutes.
# 4. Transfer 23 nl per well of compound to plate and incubate at ambient for 1 hr.
# 5. Read fluorescence polarization for each label using the PerkinElmer Envision.
# Envision protocol for fluorescein: FITC FP Dual Enh Mirror, Excitation filter 480, Emission filter (1) P-pol 535, Emission filter (2) S-pol 535
# Envision protocol for texas red: FP Dual Enh Mirror, Excitation filter 555, Emission filter (1) P-pol 632, Emission filter (2) S-pol 632
# Potency means the concentration at half of the fitted maximal effect.
row,SMILES,Potency
1,O=C1NC(=O)C(=Cc2ccc3ccccc3c2)C(=O)N1,inactive
2,Cc1cc(C(=O)NP(=O)(N2CCOCC2)N2CCOCC2)c(C)n1C1CC1,inactive
3,c1cc2cc(c1)C[n+]1ccc(c3ccccc31)NCc1ccc(cc1)CNc1cc[n+](c3ccccc13)C2,100 µM (active)
4,O=C(O)CN1C(=O)CN=C(c2ccccn2)c2cc(Cl)ccc21,inactive
5,COc1cc(/C=N/n2cnnc2)ccc1OC(=O)N(C)C,inactive
6,O=C(Nc1ccc2ccccc2c1)c1nn(C23CC4CC(CC(C4)C2)C3)cc1Br,inactive
7,CCCCCn1c(=O)c(C(=O)Nc2nc(CC(=O)OCC)cs2)c(O)c2ccccc21,inactive
8,C[N+](C)(C)CC#CCN1CCCC1=O,inactive
9,OC12C3C4CC5C6C4C1C6C(C53)N2CCc1cccc(F)c1 (centres undefined),inactive
10,C[C@@H]1CC[C@@]2(NC1)O[C@H]1C[C@H]3[C@@H]4CC=C5C[C@@H](O)CC[C@]5(C)[C@H]4CC[C@]3(C)[C@H]1[C@@H]2C,inactive
11,CC[C@]12C=CCN3CC[C@@]4(c5ccc(OC)cc5N(C)[C@H]4[C@@](O)(C(=O)OC)[C@@H]1OC(C)=O)C32 (some centres undefined),inactive
12,COc1ccc(C(O)P(=O)(Oc2ccccc2)Oc2ccccc2)cc1 (centres undefined),inactive
13,CCOP(=O)(OCC)C(NC(=O)c1ccccc1C)C(Cl)(Cl)Cl (centres undefined),inactive
14,CCCCn1c(=O)c(C(=O)Nc2ccsc2C(=O)OC)c(O)c2ccccc21,14.2 µM (active)
